Among all 5,500 compounds or so, about 2,000 (36%) were called active. Inconclusive results (about 18%) are left out. Rule as the data show it: active = normalized growth mostly below about 0.91 (no sharp cut-off); inconclusive = no clear call, values can overlap the other calls; inactive = mostly above about 0.92. This is one part of the list.
Assay: chemical genetic growth profiling, strain panel (AID 1159580);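 also: tested at 20 µM; growth read once vehicle control cultures reached saturation at 30 °C; 1 = growth at the plate median or of vehicle wells; lower values mean less growth of the strain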
Details: growth OD
[1] = S. cerevisiae deletion strains, locus YDL101C, strain DUN1, hits give low values
[2] = S. cerevisiae deletion strains, locus YHR030C, strain SLT2, hits give low values

Measured: normalized growth

N#CC(C#N)=Cc1ccc(-c2cc(C(F)(F)F)ccc2Cl)o1
inactive: S. cerevisiae deletion strains, locus YAL013W, strain DEP1, hits give low values 1.01 | S. cerevisiae deletion strains, locus YBR229C, strain ROT2, hits give low values 1.01 | [1] 1.03 | S. cerevisiae deletion strains, locus YDR150W, strain NUM1, hits give low values 0.993 | S. cerevisiae deletion strains, locus YEL061C, strain CIN8, hits give low values 0.997 | S. cerevisiae deletion strains, locus YGR078C, strain PAC10, hits give low values 1.01 | [2] 0.819 | S. cerevisiae deletion strains, locus YHR087W, strain rtc3, hits give low values 1.02 | S. cerevisiae deletion strains, locus YJL187C, strain SWE1, hits give low values 0.997 | S. cerevisiae deletion strains, locus YJR043C, strain POL32, hits give low values 0.989 | S. cerevisiae deletion strains, locus YJR075W, strain HOC1, hits give low values 0.987 | S. cerevisiae deletion strains, locus YLR039C, strain RIC1, hits give low values 0.844 | S. cerevisiae deletion strains, locus YLR058C, strain SHM2 (second series), hits give low values 0.99 | S. cerevisiae deletion strains, locus YLR085C, strain ARP6, hits give low values 0.797 | S. cerevisiae deletion strains, locus YLR262C, strain YPT6, hits give low values 0.913 | S. cerevisiae deletion strains, locus YML094W, strain GIM5, hits give low values 1.08 | S. cerevisiae deletion strains, locus YMR219W, strain ESC1, hits give low values 0.996 | S. cerevisiae deletion strains, locus YMR263W, strain SAP30, hits give low values 0.97 | S. cerevisiae deletion strains, locus YMR307W, strain GAS1, hits give low values 0.786 | S. cerevisiae deletion strains, locus YNL153C, strain GIM3, hits give low values 1.02 | S. cerevisiae deletion strains, locus YNL298W, strain CLA4 (second series), hits give low values 0.923 | S. cerevisiae deletion strains, locus YNL322C, strain KRE1, hits give low values 0.986 | S. cerevisiae deletion strains, locus YNR030W, strain Alg12, hits give low values 0.962 | S. cerevisiae deletion strains, locus YPL055C, strain LGE1, hits give low values 1.01 | S. cerevisiae deletion strains, locus YPL241C, strain CIN2, hits give low values 0.899 | S. cerevisiae deletion strains, locus YPR135W, strain CTF4, hits give low values 0.944 | S. cerevisiae strains, strain wild type, hits give low values 0.959

N#CC(C#N)=Cc1ccc(-c2ccccc2C(F)(F)F)o1
inactive: S. cerevisiae deletion strains, locus YAR019C, strain CDC15, hits give low values 0.947 | S. cerevisiae deletion strains, locus YBL105C, strain PKC1, hits give low values 0.946 | S. cerevisiae deletion strains, locus YBR135W, strain CKS1, hits give low values 0.947 | S. cerevisiae deletion strains, locus YBR136W, strain MEC1, hits give low values 0.947 | S. cerevisiae deletion strains, locus YBR160W, strain CDC28, hits give low values 0.95 | S. cerevisiae deletion strains, locus YDL017W, strain CDC7, hits give low values 0.947 | S. cerevisiae deletion strains, locus YDL028C, strain MPS1, hits give low values 0.954 | [1] 0.925 | S. cerevisiae deletion strains, locus YDL108W, strain KIN28, hits give low values 0.953 | S. cerevisiae deletion strains, locus YDL132W, strain cdc53, hits give low values 0.947 | S. cerevisiae deletion strains, locus YDL214C, strain PRR2, hits give low values 0.901 | S. cerevisiae deletion strains, locus YDR052C, strain DBF4, hits give low values 0.957 | S. cerevisiae deletion strains, locus YDR054C, strain cdc34, hits give low values 0.94 | S. cerevisiae deletion strains, locus YDR226W, strain ADK1, hits give low values 0.943 | S. cerevisiae deletion strains, locus YDR477W, strain SNF1, hits give low values 0.913 | S. cerevisiae deletion strains, locus YER123W, strain YCK3, hits give low values 0.876 | S. cerevisiae deletion strains, locus YER133W, strain GLC7, hits give low values 0.925 | S. cerevisiae deletion strains, locus YFL009W, strain cdc4, hits give low values 0.94 | S. cerevisiae deletion strains, locus YFL029C, strain CAK1, hits give low values 0.945 | S. cerevisiae deletion strains, locus YFR003C, strain YPI1, hits give low values 0.944 | S. cerevisiae deletion strains, locus YFR019W, strain FAB1, hits give low values 0.898 | S. cerevisiae deletion strains, locus YFR028C, strain CDC14, hits give low values 0.94 | S. cerevisiae deletion strains, locus YGR040W, strain KSS1, hits give low values 0.903 | S. cerevisiae deletion strains, locus YGR052W, strain FMP48, hits give low values 0.871 | S. cerevisiae deletion strains, locus YGR092W, strain DBF2, hits give low values 0.783 | [2] 0.875 | S. cerevisiae deletion strains, locus YHR079C, strain IRE1, hits give low values 0.905 | S. cerevisiae deletion strains, locus YHR082C, strain KSP1, hits give low values 0.906 | S. cerevisiae deletion strains, locus YHR205W, strain SCH9, hits give low values 0.784 | S. cerevisiae deletion strains, locus YIL147C, strain SLN1, hits give low values 0.948 | S. cerevisiae deletion strains, locus YJL095W, strain BCK1, hits give low values 0.838 | S. cerevisiae deletion strains, locus YJL128C, strain PBS2, hits give low values 0.866 | S. cerevisiae deletion strains, locus YJL157C, strain FAR1, hits give low values 0.907 | S. cerevisiae deletion strains, locus YJR016C, strain ILV3, hits give low values 0.95 | S. cerevisiae deletion strains, locus YJR066W, strain TOR1 (second series), hits give low values 0.873 | S. cerevisiae deletion strains, locus YJR066W, strain TOR1, hits give low values 0.893 | S. cerevisiae deletion strains, locus YKL048C, strain ELM1, hits give low values 0.899 | S. cerevisiae deletion strains, locus YKL067W, strain YNK1, hits give low values 0.89 | S. cerevisiae deletion strains, locus YKL101W, strain HSL1, hits give low values 0.873 | S. cerevisiae deletion strains, locus YKL193C, strain SDS22, hits give low values 0.942 | S. cerevisiae deletion strains, locus YKL203C, strain TOR2, hits give low values 0.931 | S. cerevisiae deletion strains, locus YLR133W, strain CKI1, hits give low values 0.891 | S. cerevisiae deletion strains, locus YLR403W, strain SFP1, hits give low values 0.848 | S. cerevisiae deletion strains, locus YML070W, strain DAK1, hits give low values 0.894 | S. cerevisiae deletion strains, locus YMR001C, strain CDC5, hits give low values 0.94 | S. cerevisiae deletion strains, locus YMR205C, strain PFK2 (second series), hits give low values 0.899 | S. cerevisiae deletion strains, locus YMR277W, strain FCP1, hits give low values 0.935 | S. cerevisiae deletion strains, locus YNL006W, strain LST8, hits give low values 0.949 | S. cerevisiae deletion strains, locus YNL020C, strain ARK1, hits give low values 0.892 | S. cerevisiae deletion strains, locus YNL161W, strain CBK1, hits give low values 0.941 | S. cerevisiae deletion strains, locus YNL183C, strain NPR1, hits give low values 0.864 | S. cerevisiae deletion strains, locus YNL207W, strain RIO2, hits give low values 0.943 | S. cerevisiae deletion strains, locus YNL222W, strain SSU72, hits give low values 0.951 | S. cerevisiae deletion strains, locus YNL307C, strain MCK1 (second series), hits give low values 0.788 | S. cerevisiae deletion strains, locus YOL078W, strain AVO1, hits give low values 0.939 | S. cerevisiae deletion strains, locus YOL136C, strain PFK27, hits give low values 0.851 | S. cerevisiae deletion strains, locus YOR061W, strain CKA2, hits give low values 0.907 | S. cerevisiae deletion strains, locus YOR119C, strain RIO1, hits give low values 0.964 | S. cerevisiae deletion strains, locus YOR231W, strain MKK1, hits give low values 0.87 | S. cerevisiae deletion strains, locus YOR329C, strain SCD5, hits give low values 0.944 | S. cerevisiae deletion strains, locus YPL031C, strain PHO85, hits give low values 0.895 | S. cerevisiae deletion strains, locus YPL153C, strain RAD53, hits give low values 0.907 | S. cerevisiae deletion strains, locus YPL204W, strain HRR25, hits give low values 0.88 | S. cerevisiae deletion strains, locus YPL209C, strain IPL1, hits give low values 0.947 | S. cerevisiae deletion strains, locus YPL256C, strain CLN2, hits give low values 0.929 | S. cerevisiae deletion strains, locus YPR025C, strain CCL1, hits give low values 0.948 | S. cerevisiae deletion strains, locus YPR106W, strain ISR1, hits give low values 0.938 | S. cerevisiae deletion strains, locus YPR111W, strain DBF20, hits give low values 0.916 | S. cerevisiae deletion strains, strain NNK1, hits give low values 0.922 | S. cerevisiae deletion strains, strain TSCII, hits give low values 0.935
active: S. cerevisiae deletion strains, locus YLR113W, strain HOG1, hits give low values 0.758
